Most compounds without a hit are left out; they make up all but 7.1% or so of the library.
SW480 rereplic: DNA re-replication induction in SW480 cells | SW480 DNA re-replication, Hoechst DNA content imaging, 48 h | Potency, µM (top dose mostly 46.1 µM), most hits filed as activators | actives 1.8% (n = 340,000) | AID 624297; further: nearly all actives have a fitted effect of over 55% in size
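Image-based DNA-content assay: after two days of treatment, nuclei were labelled with the DNA dye Hoechst and imaged, and hits were compounds raising the count of nuclei showing high fluorescence intensity.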
p53 reactivation: mutant p53 re-activation in reporter cells; AID 504706; Potency, µM (highest dose often 92.2 µM), most hits filed as activators; H1299 p53-A138V BP100-luciferase reporter, luminescence, 24 h; actives 0.063% (n = 320,000); further: nearly all actives have a fitted effect of over 45% in size
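H1299 (p53-null), stable ts p53-A138V + BP100-Luc; 1000 cells/well, Opti-MEM/10% FBS; cpd 4 pt, 1:5; 24 h, 37 deg C, 5% CO2; detection reagent 10 min RT; luminescence.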
ELG1 genotox: induces genotoxicity in HEK293T cells with luciferase-tagged ELG1. HEK293T ELG1-luciferase reporter, luminescence, 16 h. Potency, µM (titrated, usually from 46 µM), hits mostly activators. actives 1.3% (n = 330,000); further: nearly all actives have a fitted effect of over 60% in size
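ELG1-luciferase HEK293T cells, 2,000/well; compound pinned in; 16 hr, 37 °C, 5% CO2; ONE-Glo, 30 min RT; luminescence on CCD imager.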
MCF10A rereplic: induces DNA re-replication in MCF 10a normal breast cells; actives 2.9% (n = 350,000); Potency, µM (titrated, usually from 46.1 µM), hits mostly activators; MCF 10A DNA re-replication, Hoechst nuclear intensity, 48 h; further: nearly all actives have a fitted effect of over 50% in size
ELG1 DNA repair: ELG1-dependent DNA repair inhibition. HEK293T ELG1-luciferase reporter, luminescence, 16 h; DNA damage induced by 5-fluorouridine. Potency, µM (titrated, usually from 46.1 µM), actives largely listed as inhibitors. actives 2.3% (n = 330,000); further: nearly all actives have a fitted effect of over 55% in size
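5-Fluorouridine DNA damage + compound/DMSO, 2,000 cells/well, 16 h, 37 °C/5% CO2. ONE-Glo, 30 min RT, luminescence. Readout = decrease in reporter signal.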
A-T KAP1 phos: potential ataxia-telangiectasia treatment; Potency, µM (titrated, usually from 57.5 µM), most hits filed as activators; F2112 A-T fibroblasts, KAP-1 phosphorylation AlphaLISA; neocarzinostatin DNA damage 30 min before lysis; AID 485349; actives 0.19% (n = 320,000); further: nearly all actives have a fitted effect of over 45% in size
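hTERT-immortalized A-T patient fibroblasts (F2112), 500 cells/well in OPTI-MEM, 1% FBS, got compounds for 60 min, then NCS for 30 min at 37C. Lysates were then assayed for phospho-KAP-1 by AlphaLISA (anti-pKAP1 donor, anti-KAP1 acceptor beads), 6 hr at 25C.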
Of the large screens only hits and unclear results are named; the others gave an inactive call. The call rests on the fitted dose curve; in most records, active means well fitted curve in the direction sought with a large enough effect; inconclusive means small, poorly fitted or top-dose-only effect, or another doubt; inactive means no such curve, though single readings can be large; an effect the other way counts as inactive or inconclusive.

COc1ccc(C(C[N+](=O)[O-])c2c(-c3ccccc3)cc3ccccn23)cc1 (stereo not given)	SW480 rereplic inconclusive, MCF10A rereplic 18µM, ELG1 DNA repair inconclusive
CNC(=O)c1nnsc1S(=O)c1ccc(Cl)cc1 (stereo not given)	SW480 rereplic inconclusive, MCF10A rereplic 2.31µM, ELG1 DNA repair inconclusive
Cc1c([N+](=O)[O-])c2ccc(O)cc2n1-c1ccccc1	SW480 rereplic inconclusive, ELG1 DNA repair 4.61µM
COc1ccc(OC)c(/C=C/c2nc3ccccc3[nH]c2=O)c1	SW480 rereplic 21µM, MCF10A rereplic 13µM
Cc1ccc(C2(c3ccccc3)NC(=O)N(CC(=O)NC3CCS(=O)(=O)C3)C2=O)cc1C (stereo not given)	none
Cc1ccccc1Cn1ccc(NC(=O)c2cc3nc(-c4ccco4)cc(C(F)(F)F)n3n2)n1	SW480 rereplic inconclusive, MCF10A rereplic 8.2µM
C/C(=N/NC(=O)c1ccccn1)c1ccc(O)cc1	ELG1 genotox 16.4µM, ELG1 DNA repair inconclusive
CCOC(=O)c1c(-c2ccc(OCC)cc2)csc1NC(=O)CCN1C(=O)c2ccccc2C1=O	ELG1 DNA repair 11.6µM (no result: SW480 rereplic, MCF10A rereplic)
Cc1cccn2c(=O)c3cc(C(=O)NCc4ccc(F)cc4)c(=N)n(CCCN4CCOCC4)c3nc12	SW480 rereplic 8.2µM, MCF10A rereplic inconclusive (no result: p53 reactivation, ELG1 genotox, ELG1 DNA repair, A-T KAP1 phos)
CCc1c(-c2ccccc2)[n+](=O)c2c(n1[O-])CCC2	none
COc1ccc(NC(=O)CN2C(=O)NC(CC(C)C)C2=O)cc1S(=O)(=O)N1CCOCC1 (stereo not given)	none
CCn1nc(C)c(NC(=O)CCSc2nc(-c3ccco3)cc(C(F)(F)F)n2)c1C	ELG1 DNA repair inconclusive
COc1ccc(NC(=O)CN2C(=O)NC(C)(C3CC3)C2=O)cc1S(=O)(=O)N1CCOCC1 (stereo not given)	none
CSc1ccc(S(=O)(=O)Nc2ccc3c(c2)NC(=O)CC3)cc1	ELG1 DNA repair 8.2µM
O=c1[nH]c2ccccc2nc1/C=C/c1ccc(O)cc1	SW480 rereplic 18µM, ELG1 genotox inconclusive, MCF10A rereplic 8.2µM, ELG1 DNA repair inconclusive
COc1ccccc1Cc1nnc(NC(=O)C2CCN(C(=O)c3ccco3)CC2)s1	none
COc1cc(/C=N/OCC(=O)NC2CCCCC2C)ccc1OCc1ccc(Cl)cc1 (stereo not given)	p53 reactivation inconclusive, ELG1 genotox 18µM, MCF10A rereplic 16µM, ELG1 DNA repair inconclusive
N#C/C(=C\C=C\c1ccccc1[N+](=O)[O-])C(=O)NCc1ccccc1	SW480 rereplic 21µM, MCF10A rereplic 3.7µM, ELG1 DNA repair inconclusive
CC(=O)c1cccc(-c2ccc3c(=O)[nH]c(Nc4ccccc4)cc3c2)c1	MCF10A rereplic inconclusive (no result: p53 reactivation, ELG1 genotox, ELG1 DNA repair, A-T KAP1 phos)
CC(=O)c1c(C)[nH]c(C(=O)CN2C(=O)NC3(CCCCC3)C2=O)c1C	ELG1 DNA repair inconclusive
C/C(=N/NC(=O)c1cc(-c2ccc(Cl)s2)[nH]n1)c1ccco1	MCF10A rereplic inconclusive
O=C(Nc1nc(-c2ccc(Cl)s2)cs1)c1ccccc1	MCF10A rereplic inconclusive
CSCCC(NS(=O)(=O)c1cccc(C(F)(F)F)c1)C(=O)N(C)CCOc1ccc(Cl)cc1 (stereo not given)	SW480 rereplic 5.8µM, MCF10A rereplic inconclusive, ELG1 DNA repair inconclusive
Cc1cc(C)c(S(=O)(=O)Nc2cc(SCC(=O)O)c(O)c3ccccc23)cc1C	SW480 rereplic inconclusive, MCF10A rereplic inconclusive
CCOC(=O)c1cc(CC)sc1NC(=O)c1ccc2c(c1)OCCO2	none
COc1ccc(CCNC(=O)C2CCCN(c3nc4ccccc4s3)C2)cc1OC (stereo not given)	ELG1 DNA repair 18µM
CCCCNC(=O)c1cc2c(=O)n3cccc(C)c3nc2n(CCN2CCOCC2)c1=N	SW480 rereplic inconclusive, MCF10A rereplic inconclusive
COc1ccc(CCN2CC(C(=O)Nc3ccccc3F)CC2=O)cc1OC (stereo not given)	SW480 rereplic inconclusive, ELG1 DNA repair inconclusive
Cc1ccccc1NC(=O)C1Cc2ccccc2CN1C(=O)c1ccco1 (stereo not given)	ELG1 genotox 23µM, ELG1 DNA repair inconclusive
O=C(OCN1C(=O)c2ccccc2C1=O)c1ccc(Cl)nc1	none

Screening results (PubChem)
